Molecules are shown by their SMILES. This is part of a sample that, as a whole, favours compounds with a hit. Of some 83,000 tested, about 20% had one in any assay.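 Results are percent growth after 48 hours of single-concentration exposure. 100 means growth as in untreated cells, lower positive values show inhibition; negative values down to -100 show cell death.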 Active and inactive are the calls of the source.

The assay concerns HCT-15 colon. Nature of the assay: NCI-60 one-dose screen, 48 h (100 = growth as untreated, 0 = no growth, -100 = all killed). The settings on record: 10 µM unless noted. How it is done:
Growth inhibition of the HCT-15 human tumor cell line is measured as a screen for anti-cancer activity. Cells are grown in 96 well plates and exposed to the test compound for 48 hours. Compounds are tested at a single concentration, which is 10^-5 M for most compounds. The reported endpoint is percent growth (GI% or GIPRCNT), where numbers from 0 - 100% represent growth inhibition, and numbers from -100% - 0 represent cell death. For example, a value of 40 represents 60% growth inhibition. A value of 0 means no net growth occurred over the course of the experiment. A value of -40 indicates 40% of cells at the beginning of the experiment died by the end of the experiment. A value of -100 means all cells are dead at the end of the experiment.
NCI-60 Human Tumor Cell Lines Screen was performed using the standard one-dose NCI protocol, which is described in more detail at https://dtp.cancer.gov/discovery_development/nci-60/default.htm.
Compounds with GIPRCNT values below 10 were considered active. Activity score was based on GIPRCNT using the following formula: […]
Score is 0 for GIPRCNT values of 100 or above, 50 for GIPRCNT values of 0, and 100 for GIPRCNT values of -100.
Turning to `CSc1nc2sc3c(c2c(=O)n1-c1ccc([N+](=O)[O-])cc1)CCCCC3`, the growth was 94.6% (inactive).

As to `CNC(=O)c1cc(Oc2ccc3nc(NC(C)=O)sc3c2)ccn1`, the growth was 106% (inactive). `CNC(=O)c1cc(Oc2ccc3c(c2)sc2nc(-c4cc(OC)c(OC)c(OC)c4)cn23)ccn1`: the growth is 54.1% (inactive).

Turning to `CC(C)(C)n1cc(-c2ccnc(NCCCNS(=O)(=O)c3ccc(F)cc3)c2)c(-c2cccc(F)c2)n1`, the growth was 5.18% (active). Under `O=C(Cn1c(-c2ccc([N+](=O)[O-])cc2)nc2ccccc21)NNC(=O)c1cccnc1` stands 80.9% (inactive). The value for `N#CC1=C(c2ccc(Cl)cc2)Nc2c(c(-c3ccc(Cl)cc3)nn2-c2ccccc2)C12C(=O)Nc1ccc(Cl)cc12` (stereo not given) was 18.4% (inactive); that for `CCOC(=O)C1=C(NC)OCC1=O` was 111% (inactive). The value for `O=C(CSc1nc2ccc([N+](=O)[O-])cc2[nH]1)Nc1cccc(C(F)(F)F)c1` was 23.5% (inactive). With `COC(=O)c1c2c(c(C)[n+]([O-])c1C)C(=O)C(NCc1ccc(Cl)cc1)=CC2=O`, the growth is 39.6% (inactive).

With `COc1ccc(C(c2cc(OC)c(OC)c(OC)c2)N2CCN(c3ccccc3)CC2)cc1` (stereo not given), the growth is 67.6% (inactive).

For `Clc1ccc(Sc2cnc(-c3ccccc3)o2)cc1`, the growth was 103% (inactive). Under `Nc1nc2c([nH]1)c1[nH]c3ccccc3c1c1[nH]c3ccccc3c21` stands 51% (inactive). The value for `COC(=O)c1n[nH]c2ccc3nc(-c4cn[nH]c4C(F)(F)F)c4c(c3c12)CCCC4` was 39% (inactive). Turning to `CCOC(=O)C1=NN(c2ccccc2)C(=O)/C1=C\N1C(=O)CC(=O)NC1=S`, the growth was 105% (inactive). Under `CC(C)(C)n1cc(-c2ccnc(NCCNS(=O)(=O)c3cccc4ccccc34)c2)c(-c2cccc(F)c2)n1` stands -37.2% (active). The value for `COc1ccc(/C(C)=C(/c2ccc(OCCCN(C)C)cc2)c2ccc(OC(=O)Cc3ccccc3)cc2)cc1` was 54.6% (inactive).

Take `O=C(Cn1c(=O)sc2ccccc21)NNS(=O)(=O)c1ccccc1[N+](=O)[O-]`: the growth was 103% (inactive). The value for `Cc1cccnc1NC(=S)Nc1ncccc1C` was 104% (inactive).

`Nc1c(C(=O)Nc2ccccc2Cl)sc2nc3c(cc12)C(O)CCC3` (stereo not given): the growth is 30.5% (inactive). The value for `COC(C(=O)[C@@H](O)[C@@H](C)O)[C@@H]1Cc2cc3cc(O[C@H]4C[C@@H](O[C@H]5C[C@@H](O)[C@H](O)C(C)O5)[C@H](O)C(C)O4)cc(O)c3c(O)c2C(=O)[C@H]1O[C@H]1C[C@@H](O[C@H]2C[C@@H](O[C@H]3C[C@@H](OC)[C@H](O)C(C)O3)[C@@H](O)C(C)O2)[C@H](O)C(C)O1` (stereo not given in full) was 102% (inactive); that for `Brc1c2c(c(Br)c3ccccc13)CCCC2` was 112% (inactive); that for `CCCCCC(=O)OCC(=O)O[C@@H]1C[C@]2(C(C)C)O[C@@]1(C)[C@@H]1CC[C@@H](C)[C@H]1[C@@H]2OC(=O)/C=C/c1ccccc1` was 68.8% (inactive).

For the compound `C#CCOc1cccc(Nc2ncnc3c(NC(=O)C=C)cccc23)c1`, the growth was 21.3% (inactive). Turning to `CC1(C)CCC(S(=O)(=O)c2ccc3c(c2)/C(=N\O)c2cc(S(=O)(=O)N4CCC(O)(c5cccc(C(F)(F)F)c5)CC4)ccc2-3)CC1`, the growth is 16.3% (inactive). The value for `O=C(/C=C/c1ccc(Cl)cc1)c1cccc(Nc2nc(Nc3ccccc3)nc(Nc3ccccc3)n2)c1` was 83.9% (inactive); that for `Cc1ccc(Sc2oc(-c3ccc(C)cc3)nc2[P+](c2ccccc2)(c2ccccc2)c2ccccc2)cc1` was 0.625% (active). Under `C=C(C)[C@@H]1CC[C@]2(C(=O)OC)CC[C@]3(C)[C@H](CC[C@@H]4[C@@]5(C)C/C(=C/NC(N)=S)C(=O)C(C)(C)[C@@H]5CC[C@]43C)[C@@H]12` stands 92.8% (inactive); under `Cc1cccc2c1NC(=O)C2(c1ccc(O)cc1)c1ccc(O)cc1`, 49.3% (inactive). Under `Cc1ccc(Sc2nnc(/N=C3\C(=O)Nc4ccccc43)s2)cc1` stands 105% (inactive); under `Cc1ccc(-c2nc(/C=C3/C(=O)Nc4ccccc43)c3ccccn23)cc1`, 26.5% (inactive); under `O=C(c1ccccc1)C1C(=O)N2C(=S)N(c3ccccc3)C(=O)C2C1c1ccc(Cl)cc1` (stereo not given), 105% (inactive). Take `O=C(CCc1nnc(Cn2cnc3nc[nH]c3c2=O)o1)c1nc2ncccc2[nH]1`: the growth was 104% (inactive). Take `CNC(=O)c1c(NC(=O)c2ccc(C(F)(F)F)cc2)sc2c1CCC(=O)C2`: the growth was -54.1% (active).

As to `CC1=Nc2cnc(Nc3ccc(OCCN4CCCCC4)cc3)nc2Nc2ccccc21`, the growth was 27.8% (inactive).

As to `CCN(CC)CCSc1nc(-c2ccccc2)c(C#N)c(=O)[nH]1`, the growth was 117% (inactive). The value for `CCSc1nc(NC)c2cc(-c3ccc(C(F)(F)F)cc3)ccc2n1` was 95.5% (inactive); that for `CN1C(=O)/C(=C/c2cn(-c3ccccc3)nc2-c2ccccc2)SC1=S` was 103% (inactive); that for `C1=CN2CC(c3ccccc3)=NNC2c2ccccc21` (stereo not given) was 96.6% (inactive). Under `CO/N=C(/C)c1ccc(NC(=O)CSc2nnc(-c3ccncc3)n2-c2ccccc2)cc1` stands 73% (inactive); under `O=C1/C(=C/c2ccc(F)cc2)COc2ccc(O)c(O)c21`, -27.7% (active).

The values are drawn from PubChem BioAssay (NCI).
